In PubChem BioAssay (NCATS):
Records with an inconclusive call do not appear. Values without a mark were called inactive. The source made the active and inactive calls. Calls follow the shape of the dose curve; as a rule, active = well fitted cell-killing curve with a large enough effect; inconclusive = small, poorly fitted or top-dose-only effect, or effect the other way; inactive = no such curve, though single readings can be large or run the other way.

Assay: Quantitative High-Throughput drug screen in 47 multiple myeloma cell lines against the NCATS MIPE library collection: U266_ATCC cell viability assay (AID 1919864); also: nearly all actives have a fitted effect of over 35% in size
Conditions: U266 myeloma viability, CellTiter-Glo ATP luminescence, 48 h; series mostly up to 45.8 µM; viability (% of DMSO control): at the top concentration
Outline: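 MIPE 4.0 approved/investigational drugs; 500 cells/well; 48 h 37 °C humidified 5% CO2; CTG luminescence readout; DMSO = 100%, media = 0% viability.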
Potency is read from the fitted curve at half-maximal effect.

Compound | viability (% of DMSO control) [%] | Potency
CNC(=O)c1ccc(C)c(-n2c(C)cc(OCc3ccc(F)cc3F)c(Br)c2=O)c1 | 103 | 
COc1cc(F)c(F)c(Nc2ccc(I)cc2F)c1NS(=O)(=O)C1(C[C@H](O)CO)CC1 |  | 16.6 µM (active)
N#Cc1ccc(C(c2ccc(C#N)cc2)n2cncn2)cc1 |  | 16.6 µM (active)
CC(C)(Sc1ccc(CCN(CCCCC2CCCCC2)C(=O)NC2CCCCC2)cc1)C(=O)O |  | 16.6 µM (active)
NC[C@H](O)c1ccc(O)c(O)c1 | 116 | 
CCCc1nn(C)c2c(=O)[nH]c(-c3cc(S(=O)(=O)N4CCN(C)CC4)ccc3OCC)nc12 |  | 20.9 µM (active)
Nc1nc2ccc(OC(F)(F)F)cc2s1 | 119 | 
O=C1CCC(N2C(=O)c3ccccc3C2=O)C(=O)N1 (stereo not given) |  | 18.7 µM (active)
Cc1cc([C@@H](C)Nc2ccccc2C(=O)O)c2nc(N3CCOCC3)cc(=O)n2c1 |  | 5.4 µM (active)
Cc1cc2c(F)c(Oc3ncnn4cc(OC[C@@H](C)O)c(C)c34)ccc2[nH]1 |  | 23.5 µM (active)
CN(C)c1ccc(C2Nc3ccc4ccccc4c3C3=C2C(=O)CC(C)(C)C3)cc1Br (stereo not given) | 143 | 
O=C1CCCC2=C1C(c1[nH]ncc1Cl)N=C(Nc1nc3ccccc3o1)N2 (stereo not given) |  | 14.8 µM (active)
COc1nc(-c2ccc3c(c2)OCO3)n(-c2ccc(NC(=O)CSc3ccccc3)cc2)n1 |  | 5.26 µM (active)
O=c1ncn2nc(Sc3ccc(F)cc3F)ccc2c1-c1c(Cl)cccc1Cl |  | 20.9 µM (active)
CCc1cncnc1N1CCN(Cc2nc3ccc(C(F)(F)F)cc3[nH]2)CC1 |  | 6.62 µM (active)
